In the supplement of paper PMC12494721:
Structures can show the parent of a compound that is named as a salt.

How the values were obtained:
Details in all cases: incubation time: 27 h, anaerobic, 37 °C;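 for the amine columns active = adjusted P below 0.05 in both replicates with a change the same way and a mean fold change under 0.8 or over 1.25; inactive = the rest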
[1] = test system: Clostridium sporogenes DSM 1664; experiment: growth (OD595) fold change vs plate DMSO controls (fold change (ratio)); higher = more growth
Procedure, shortened: (§1)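 The measure reported is growth, taken as fold change against the median of DMSO controls on the same plate. Anaerobic mGAM cultures in 96-well plates (27 h, 37 °C) were read at 595 nm, blank-subtracted, corrected for compound background using 20 µM compound solutions in water, and multiplied by a calibration factor of 5 to give OD. Any fold change above 1.5 became NA, and 2 biological replicates were averaged.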

Escherichia coli IAI1 [2] = experiment: as above
Procedure, shortened: as §1

[3] = test system: Klebsiella aerogenes DSM 30053; experiment: as above
Procedure, shortened: as §1

[4] = test system: Ruminococcus gnavus DSM 108212; experiment: as above
Procedure, shortened: as §1

[5] = test system: Klebsiella aerogenes DSM 30053; experiment: fold change of Histamine concentration vs plate DMSO controls (fold change (ratio)); higher = more amine produced, active = hit call of the paper (significant change in both replicates, either direction)
Procedure, shortened: (§2)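 Each value is the fold change relative to DMSO-only wells on the same plate. Four gut bacterial strains were grown anaerobically in mGAM at 37 °C for 27 h in 80 µL wells, starting at OD 0.1 before a 1:1 dilution, with compounds at 20 µM final (sweeteners 50 µM). Whole cultures were extracted with cold acetonitrile/methanol containing 0.1% formic acid, centrifuged, and amines were quantified by LC–triple-quadrupole MS (dynamic MRM) against external calibration curves with within-batch drift correction. Values are means of 2 biological replicates.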

[6] = test system: Clostridium sporogenes DSM 1664; experiment: fold change of Tryptamine concentration vs plate DMSO controls (fold change (ratio)); higher = more amine produced, active = hit call of the paper (significant change in both replicates, either direction)
Procedure, shortened: as §2

[7] = test system: Ruminococcus gnavus DSM 108212; experiment: as above
Procedure, shortened: as §2

Escherichia coli IAI1 [8] = experiment: fold change of Putrescine concentration vs plate DMSO controls (fold change (ratio)); higher = more amine produced, active = hit call of the paper (significant change in both replicates, either direction)
Procedure, shortened: as §2

[9] = test system: Klebsiella aerogenes DSM 30053; experiment: as above
Procedure, shortened: as §2

Escherichia coli IAI1 [10] = experiment: fold change of Cadaverine concentration vs plate DMSO controls (fold change (ratio)); higher = more amine produced, active = hit call of the paper (significant change in both replicates, either direction)
Procedure, shortened: as §2

[11] = test system: Klebsiella aerogenes DSM 30053; experiment: as above
Procedure, shortened: as §2

[12] = test system: Ruminococcus gnavus DSM 108212; experiment: fold change of 2-Phenylethylamine concentration vs plate DMSO controls (fold change (ratio)); higher = more amine produced, active = hit call of the paper (significant change in both replicates, either direction)
Procedure, shortened: as §2

Row | SMILES | growth [1] | growth (Escherichia coli IAI1 [2]) | growth [3] | growth [4] | fold change of Histamine concentration [5] | fold change of Tryptamine concentration [6] | fold change of Tryptamine concentration [7] | fold change of Putrescine concentration (Escherichia coli IAI1 [8]) | fold change of Putrescine concentration [9] | fold change of Cadaverine concentration (Escherichia coli IAI1 [10]) | fold change of Cadaverine concentration [11] | fold change of 2-Phenylethylamine concentration [12]
1 | COc1ccc(C(=O)c2ccccc2O)c(O)c1 [Dioxybenzone] (20 µM) | 0.846 | 0.791 | 0.972 | 0.955 | 0.962 (inactive) | 1 (inactive) | 0.977 (inactive) | 0.86 (inactive) | 0.985 (inactive) | 1.07 (inactive) | 0.996 (inactive) | 0.937 (inactive)
2 | COC(=O)CCc1ccc(OCC(O)CNC(C)C)cc1 (stereo not drawn) [Esmolol hydrochloride] (20 µM) | 0.978 | 0.87 | 0.987 | 0.947 | 0.88 (inactive) | 0.972 (inactive) | 1.1 (inactive) | 0.959 (inactive) | 0.988 (inactive) | 1.09 (inactive) | 1.02 (inactive) | 1.07 (inactive)
3 | CN(C)CCN(Cc1ccc(Cl)cc1)c1ccccn1 [Chloropyramine hydrochloride] (20 µM) | 0.894 | 1.03 | 0.92 | 0.771 | 0.98 (inactive) | 1.05 (inactive) | 1.16 (inactive) | 0.817 (inactive) | 0.975 (inactive) | 1.58 (active) | 0.994 (inactive) | 1.27 (inactive)
4 | O=C1c2cccc3c2[C@H](CCC3)CN1[C@@H]1CN2CCC1CC2 [Palonosetron hydrochloride] (20 µM) | 1 | 1.05 | 0.978 | 0.887 | 1.09 (inactive) | 0.963 (inactive) | 1.04 (inactive) | 1.06 (inactive) | 0.996 (inactive) | 0.979 (inactive) | 0.983 (inactive) | 1.04 (inactive)
5 | CCN(CC)CCNC(=O)c1cc(Br)c(N)cc1OC [Bromopride] (20 µM) | 0.874 | 1.03 | 1.05 | 1.12 | 1.01 (inactive) | 1 (inactive) | 1 (inactive) | 1.02 (inactive) | 0.998 (inactive) | 0.967 (inactive) | 1.01 (inactive) | 1.02 (inactive)
6 | Cc1cccc(N(C)C(=S)Oc2ccc3ccccc3c2)c1 [Tolnaftate] (20 µM) | 1.02 | 0.997 | 0.984 | 0.839 | 0.984 (inactive) | 1.04 (inactive) | 1.06 (inactive) | 1.04 (inactive) | 1.01 (inactive) | 1 (inactive) | 1 (inactive) | 1.04 (inactive)
7 | Cn1c(=O)c2nc[nH]c2n(C)c1=O [Theophylline monohydrate] (20 µM) | 1.19 | 1.11 | 1.04 | 1.12 | 0.952 (inactive) | 1.1 (inactive) | 1.1 (inactive) | 1.24 (inactive) | 0.957 (inactive) | 0.9 (inactive) | 1.02 (inactive) | 1.15 (inactive)
8 | CCCCC(=O)O[C@H]1CC[C@H]2[C@@H]3CCc4cc(O)ccc4[C@H]3CC[C@]12C [Estradiol Valerate] (20 µM) | 0.581 | 0.995 | 0.996 | 1.05 | 0.898 (inactive) | 0.24 (active) | 1 (inactive) | 0.88 (inactive) | 0.925 (inactive) | 0.926 (inactive) | 1.05 (inactive) | 0.953 (inactive)
9 | CC(C)(C)C(=O)OCOC(=O)[C@@H]1N2C(=O)[C@@H](/N=C/N3CCCCCC3)[C@H]2SC1(C)C [Pivmecillinam hydrochloride] (20 µM) | 0.954 | 1.01 | 0.909 | 1.2 | 0.597 (active) | 1.01 (inactive) | 1.03 (inactive) | 1.02 (inactive) | 0.954 (inactive) | 1.46 (active) | 1.01 (inactive) | 1.03 (inactive)
10 | Cc1c(Cl)cccc1Nc1ncccc1C(=O)O [Clonixin lysinate] (20 µM) | 1.13 | 1.07 | 1.02 | 1.43 | 1.01 (inactive) | 0.959 (inactive) | 1.01 (inactive) | 1.1 (inactive) | 1.03 (inactive) | 0.96 (inactive) | 1.04 (inactive) | 1.01 (inactive)
11 | Cc1nccn1CC1CCc2c(c3ccccc3n2C)C1=O (stereo not drawn) [Ondansetron hydrochloride] (20 µM) | 0.937 | 0.997 | 0.989 | 1.08 | 1.01 (inactive) | 1.03 (inactive) | 1.01 (inactive) | 1.05 (inactive) | 0.978 (inactive) | 1.01 (inactive) | 0.995 (inactive) | 1.01 (inactive)
12 | Cc1nc2ccccn2c(=O)c1CCN1CCC(C(=O)c2ccc(F)cc2)CC1 [Pirenperone] (20 µM) | 0.963 | 1.01 | 1.01 | 1.05 | 1.06 (inactive) | 0.996 (inactive) | 0.997 (inactive) | 0.995 (inactive) | 1.01 (inactive) | 1.03 (inactive) | 0.983 (inactive) | 0.969 (inactive)
13 | O=S(=O)(O)CCS [Coenzyme M] (20 µM) | 0.917 | 1.06 | 1 | 1.01 | 1.12 (inactive) | 1.02 (inactive) | 0.951 (inactive) | 1.03 (inactive) | 1.01 (inactive) | 0.979 (inactive) | 0.986 (inactive) | 0.902 (inactive)
14 | CC1(C)O[C@@H]2C[C@H]3[C@@H]4C[C@H](F)C5=CC(=O)C=C[C@]5(C)[C@H]4[C@@H](O)C[C@]3(C)[C@]2(C(=O)CO)O1 [Flunisolide] (20 µM) | 0.942 | 0.993 | 1.03 | 0.998 | 0.949 (inactive) | 1.03 (inactive) | 1.19 (inactive) | 1.05 (inactive) | 1.05 (inactive) | 1.07 (inactive) | 1.09 (inactive) | 1.51 (inactive)
15 | CC[C@H]1OC(=O)[C@H](C)[C@@H](O[C@H]2C[C@@](C)(OC)[C@@H](O)[C@H](C)O2)[C@H](C)[C@@H](O[C@@H]2O[C@H](C)C[C@H](N(C)C)[C@H]2O)[C@](C)(O)C[C@@H](C)/C(=N\OCOCCOC)[C@H](C)[C@@H](O)[C@]1(C)O [Roxithromycin] (20 µM) | 0.00175 | 0.826 | 0.95 | 0.194 | 0.995 (inactive) | 0.0367 (active) | 0.0981 (active) | 0.576 (active) | 0.973 (inactive) | 0.909 (inactive) | 1 (inactive) | 0.123 (active)
16 | CC(C)(C(=O)c1cccnc1)c1cccnc1 [Metyrapone] (20 µM) | 1.01 | 1.01 | 1.01 | 1 | 1.03 (inactive) | 1 (inactive) | 1 (inactive) | 0.985 (inactive) | 1.02 (inactive) | 1.01 (inactive) | 1 (inactive) | 1.01 (inactive)
17 | CN(C)C(=O)Nc1ccc(Cl)c(Cl)c1 (20 µM) | 1.05 | 1.02 | 0.938 | 1.08 | 1.01 (inactive) | 0.947 (inactive) | 0.962 (inactive) | 0.97 (inactive) | 0.976 (inactive) | 0.991 (inactive) | 0.99 (inactive) | 0.954 (inactive)
18 | Cc1c(N(C)CS(=O)(=O)O)c(=O)n(-c2ccccc2)n1C [Dipyrone sodium salt] (20 µM) | 1.02 | 1.14 | 1.07 | 1.13 | 0.958 (inactive) | 1.11 (inactive) | 1.03 (inactive) | 1.05 (inactive) | 0.957 (inactive) | 0.991 (inactive) | 1.02 (inactive) | 1 (inactive)
19 | O=C(O)C[C@H](O)C[C@H](O)/C=C/c1c(C2CC2)nc2ccccc2c1-c1ccc(F)cc1 [Pitavastatin calcium] (20 µM) | 1.08 | 1.01 | 0.996 | 1.12 | 1.03 (inactive) | 0.992 (inactive) | 0.997 (inactive) | 1.01 (inactive) | 1.01 (inactive) | 1 (inactive) | 0.997 (inactive) | 1.04 (inactive)
20 | O=C1[C@@H]2[C@H]3CC[C@H](C3)[C@@H]2C(=O)N1CCCCN1CCN(c2ncccn2)CC1 [Tandospirone] (20 µM) | 0.973 | 1.04 | 1.03 | 1.06 | 0.981 (inactive) | 0.992 (inactive) | 1.01 (inactive) | 0.989 (inactive) | 0.995 (inactive) | 1 (inactive) | 0.997 (inactive) | 1.06 (inactive)
21 | Nc1ccc(S(=O)(=O)Nc2ccnn2-c2ccccc2)cc1 [Sulfaphenazole] (20 µM) | 1.01 | 1.11 | 1.04 | 1.11 | 0.99 (inactive) | 0.977 (inactive) | 0.994 (inactive) | 1.04 (inactive) | 1.03 (inactive) | 1.04 (inactive) | 1.02 (inactive) | 0.95 (inactive)
22 | CNCC(O)c1ccc(OC(=O)C(C)(C)C)c(OC(=O)C(C)(C)C)c1 (stereo not drawn) [Dipivefrin hydrochloride] (20 µM) | 1.15 | 1.07 | 0.982 | 1.02 | 1.01 (inactive) | 1.15 (inactive) | 1.11 (inactive) | 1.01 (inactive) | 0.981 (inactive) | 0.995 (inactive) | 0.991 (inactive) | 1.16 (inactive)
23 | Cc1cc(O)c(C(=O)N[C@@H](C(=O)N[C@@H]2C(=O)N3C(C(=O)O)=C(CSc4nnnn4C)CS[C@H]23)c2ccc(O)cc2)cn1 [Cefpiramide] (20 µM) | 0 | 0.0131 | 0.61 | 0 | 0.829 (inactive) | 0.0275 (active) | 0.0434 (active) | 0.516 (inactive) | 0.981 (inactive) | 1.92 (active) | 1.08 (inactive) | 0.0464 (active)
24 | CC#C[C@]1(O)CC[C@H]2[C@@H]3CCC4=CC(=O)CCC4=C3[C@@H](c3ccc(N(C)C)cc3)C[C@@]21C [Mifepristone] (20 µM) | 1.19 | 0.971 | 0.986 | 1.09 | 1.02 (inactive) | 0.911 (inactive) | 0.975 (inactive) | 1.01 (inactive) | 1.02 (inactive) | 1.01 (inactive) | 0.998 (inactive) | 0.902 (inactive)
